{
  "source": "PubChem BioAssay (NCATS)",
  "note": "Inconclusive results are not listed. Active and inactive are the calls of the source. The call rests on the fitted dose curve; in most records, active means well fitted inhibition curve with a large enough effect; inconclusive means small, poorly fitted or top-dose-only effect; inactive means flat fitted curve, though single readings scatter. Where a SMILES comes first, the peptide text is derived from it. [ ]: non-standard residue; d: D form. ξ: configuration not given here. ξTyr(βOH) = NC(C(=O)O)C(O)c1ccc(O)cc1",
  "data": [
    {"test_system": "HACAT", "experiment": "qHTS assay to identify novel small-molecules to repurpose for Merkel cell carcinoma treatment (AID 1296009); further: nearly all actives have a fitted effect of over 60% in size", "conditions": "MCC and control cell lines, CellTiter-Glo viability, 72 h; at 44.8 µM (top of the series) unless noted", "in_short": "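Cells were treated for 72 hr at 37 degree celsius with compounds in 8- or 11-point dose response. Viability was read by CellTiter-Glo luminescence, normalized to no-cell (cytotoxicity) and DMSO controls.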", "values": [
      {"smiles": "NC1(c2ccc(NC(=O)c3ccnc(-c4cc(C(=O)O)ccn4)c3)cc2)CC1", "outcome": "inactive"},
      {"smiles": "CCCC/C=C\\CCCCCc1cc(=O)c2ccccc2n1C", "outcome": "inactive"},
      {"smiles": "COCc1c(O)c(C(=O)O)c(C)c2c1OC(=O)c1c(C)cc(O)c(CO)c1O2", "outcome": "inactive"},
      {"smiles": "C/C=C/C=C/C1=C2C(=O)C3(C)C4C(C(=O)CC(O)/C=C/C)=C(O1)C1(C)C2C2(C)OC1(O)C4(C)OC23O", "note": "(stereo not drawn)", "outcome": "inactive [at 17.4 µM]"},
      {"smiles": "CC12CC(O)C(O)C=C1c1cc(O)cc(O)c1C(=O)O2", "note": "(stereo not drawn)", "outcome": "inactive"},
      {"smiles": "C=C1C2(C)CC3C4(C)C=CC(=O)OC(C)(C)C4CCC3(C)C1(C(=O)OC)C(=O)C(C)(O)C2=O", "note": "(stereo not drawn)", "outcome": "inactive [at 17.4 µM]"},
      {"smiles": "CC1(C)[C@H]2C[C@H](C/C=C\\CCCC(=O)O)[C@@H](NC(=O)c3csc4ccc(O)cc34)[C@@H]1C2", "outcome": "inactive"},
      {"smiles": "CC(C)c1ccc2c(c1)CCC1[C@](C)(C(=O)O)CCC[C@]21C", "note": "(stereo partly drawn)", "outcome": "inactive"},
      {"smiles": "C[C@@H]1O[C@@H](OC(=O)Cc2ccccc2)[C@H](O)[C@H](O)[C@H]1O", "outcome": "inactive"},
      {"smiles": "Cn1cc(-c2c[nH]c3ncnc(N4CCOCC4)c23)cn1", "outcome": "inactive"},
      {"smiles": "CC(C)C1NC(=O)C(CC2(O)c3ccccc3N3C(=O)C(Cc4ccccc4)NC32)NC1=O", "note": "(stereo not drawn)", "outcome": "inactive [at 17.4 µM]"},
      {"smiles": "C[C@@]12CC3(S(=O)(=O)O)OC(O1)[C@]1(COC(=O)c4ccccc4)[C@H]3C[C@]21O[C@@H]1O[C@H](CO)[C@@H](O)[C@H](O)[C@H]1O", "outcome": "inactive [at 17.4 µM]"},
      {"smiles": "CC(C)C1NC(=O)CNC(=O)C2CCCN2C(=O)C(Cc2c[nH]c3ccccc23)NC(=O)CNC(=O)C(C(O)c2ccc(O)cc2)NC(=O)CNC1=O", "note": "(stereo not drawn) (cyclo(G[ξTyr(βOH)]GWPGV); configuration not given here)", "outcome": "inactive [at 17.4 µM]"}
    ]}
  ]
}
